Source: PubChem BioAssay (EPA / NIEHS)
Records with an inconclusive call do not appear. Calls of active or inactive are those of the source. Rule for the calls: active = hit-call score of the fitted dose curve at least 0.9, where 1 is the maximum; inconclusive = response in the unintended direction; inactive = score below 0.9.

Assay: Tanguay_ZF_120hpf_SOMI_legacy: (Legacy) Oregon State University Tanguay Lab 120 Hour Post-fertilization zebrafish Assay for Somite Malformation (AID 2283647)
Experimental: Tanguay_ZF_120hpf_legacy is a whole embryo, multiplexed endpoint assay using zebrafish larvae exposed for 120 hours post fertilization on a 96-well plate.Tanguay_ZF_120hpf_SOMI_legacy is one of one assay component(s) measured or calculated from the Tanguay_ZF_120hpf_legacy assay. It is designed to make measurements of zebrafish development as detected with brightfield microscopy of developing zebrafish embryos.Data from the assay component Tanguay_ZF_120hpf_SOMI_legacy was analyzed into 1 assay endpoints. This assay endpoint, Tanguay_ZF_120hpf_SOMI_legacy, was analyzed in the positive analysis fitting direction relative to DMSO as the negative control and baseline of activity. Using a type of morphology reporter, gain-of-signal activity can be used to understand changes in developmentals as they relate to the whole embryo. To generalize the intended target to other relatable targets, this assay endpoint is annotated to the zebrafish development intended target family, where the subfamily is somitogenesis.
Zebrafish husbandry: Tropical 5D wild-type adult zebrafish were housed in at an approximate density of 1000 per 100 gallon tank at the Sinnhuber Aquatic Research Laboratory, Oregon State University, Corvallis, OR. Each tank was kept at standard laboratory conditions of 28C on a 14-h light/10-h dark photoperiod in fish water consisting of reverse osmosis water supplemented with a commercially available salt (Instant Ocean). Spawning funnels were placed into the tanks the night prior, and embryos were collected and staged. To increase bioavailability, the chorion was enzymatically removed using pronase (63.6mg/ml, >/= 3.5U/mg, Sigma-Aldrich: P5147) at 4 hours post fertilization (hpf) using a custom automated dechorionator.Chemical exposures: Six hpf dechorionated embryos were placed 1 embryo per well in a 96-well plate prefilled with 90 ul of EM using automated embryo placement systems (AEPS). Ten microliters of each row of dilution plate 2 was added to 2 exposure plates. The final DMSO concentration used was 0.64% (vol/vol). Thirty-two embryos were also exposed to 5uM trimethyltin chloride (positive control). Plates were sealed to prevent evaporation and foil covered to reduce light exposure and kept in a 28C incubator. Embryos were statically exposed until 120 hpf. At 24 hpf, embryos were assessed for photomotor response using a custom photomotor response analysis tool (PRAT) and for developmental toxicity endpoints (MO24: mortality at 24 hpf, DP: developmental progression, SM: spontaneous movement, and NC: notochord distortion). At 120 hpf, locomotor activity was measured using Viewpoint Zebralab and assessed for 18 endpoints. Zebrafish acquisition and analysis program (ZAAP), a custom program designed to inventory, acquire, and manage zebrafish data, was used to collect developmental endpoints as either present or absent (i.e., binary responses were recorded). If mortality occurred for an embryo (at either 24 or 120 hpf), the non-mortality endpoints were not measured.

SMILES | outcome | AC50
Brc1ccc(Oc2ccccc2)cc1 | inactive | –
Nc1ccc(Cc2ccc(N)cc2)cc1 | inactive | –
C=CCc1ccc2c(c1)OCO2 | inactive | –
CCN(CC)CCO | inactive | –
[As]#[In] | inactive | –
CCCCC(CC)COC(=O)c1ccc(C(=O)OCC(CC)CCCC)c(C(=O)OCC(CC)CCCC)c1 (stereo not given) | inactive | –
CCCCCCCCCCCCCN1CC(C)OC(C)C1 (stereo not given) | inactive | –
Cc1cccc(N)c1N | inactive | –
CN(C)[C@@H]1C(=O)C(C(N)=O)=C(O)[C@@]2(O)C(=O)C3=C(O)c4c(O)cccc4[C@@](C)(O)[C@H]3C[C@@H]12 | inactive | –
OCCCl | inactive | –
Nc1cc(Cl)cc(C(=O)O)c1Cl | inactive | –
[Cl-].[Cl-].[Hg+2] | – | 3.87 µM (active)
COc1cc(C=O)cc2c1[C@H](COC(N)=O)[C@]1(OC(C)=O)ON2C[C@H]2[C@@H]1N2C(C)=O | inactive | –
CN(C)C(=O)Nc1ccc(Cl)cc1 | inactive | –
CC(C)(O)c1cnn2c(-c3ccc(F)c(-c4c(F)cccc4C#N)c3)cnc2n1 | inactive | –
[O-][Cl+]O | inactive | –
Cc1ccc([N+](=O)[O-])cc1 | inactive | –
C[N+](C)(C)CC1CO1 (stereo not given) | inactive | –
CCCSC(=O)N(CCC)CCC | inactive | –
OCCOCCO | inactive | –

SMILES | outcome | AC50
Cc1ccc(N)cc1 | inactive | –
CCCCCCCCOC(=O)c1ccc(C(=O)OCCCCCCCC)c(C(=O)OCCCCCCCC)c1 | inactive | –
O=C(Nc1ccccc1)c1ccccc1I | inactive | –
c1ccc(C2CO2)cc1 (stereo not given) | inactive | –
Clc1ccc(C(c2ccc(Cl)cc2)C(Cl)(Cl)Cl)cc1 | inactive | –
CC(C)(OOC(C)(C)c1ccccc1)c1ccccc1 | inactive | –
CCCCCOC(=O)c1ccccc1C(=O)OCCCCC | inactive | –
CN(C)c1ccc(C(=O)c2ccc(N(C)C)cc2)cc1 | – | 28.4 µM (active)
Nc1ccc(Cl)cc1N | inactive | –
CC(C)COC(=O)c1ccccc1C(=O)OCC(C)C | – | 50.6 µM (active)
CC(C)(C)OOC(=O)c1ccccc1 | inactive | –
O=C(Oc1ccc(Br)cc1)N1CCN2CCC1CC2 | inactive | –
Nc1ccc([N+](=O)[O-])cc1 | inactive | –
Cn1cc(-c2ccccc2)c(=O)c(-c2cccc(C(F)(F)F)c2)c1 | inactive | –
CCOc1cccc(C2(N3CCN(c4ccccc4)CC3)CCC(C)CC2)c1 (stereo not given) | inactive | –
c1ccc(NNc2ccccc2)cc1 | inactive | –
O=P(OCCCl)(OCCCl)OCCCl | inactive | –
O=Cc1ccco1 | inactive | –
CC(O)CCO (stereo not given) | inactive | –
CCCCOC(=O)c1ccccc1C(=O)OCc1ccccc1 | inactive | –
